Bioassay records as filed in PubChem BioAssay.
Only some compounds are listed: those with a hit (about 3.9% of all), similar ones and a draw of the others.
HepG2 viability = kills HepG2 cells in TGF-b inhibitor counter-screen | 410,000 compounds, 0.76% hits | AID 588856 | HepG2 CAGA-GFP viability, ATP luminescence, 18 h | Potency, µM (doses to about 46.1 µM), inactives show top-dose activity change, negative = cytotoxicity, most hits filed as cytotoxic
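HepG2 CAGA-GFP cells (1000/well, DMEM with 1% FBS) received compound, then TGF-beta at 500 pg/mL final, and were incubated 18 hours at 37 degrees C. Viability was read by CellTiter-Glo luminescence. Media-only wells were set as complete cell-killing and DMSO as no toxicity.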
ATXN2 expr inh = ATXN2 expression inhibition. HEK-293 ATXN2-luciferase reporter, luminescence, 24 h. Potency, µM (highest dose often 57 µM), for the others: at the highest dose activity change, negative = inhibition, usual class: inhibitors. 360,000 compounds, 0.72% hits. AID 1745845; further: on the % scale 0 is the no-effect control and ±100 the full control effect; nearly all actives have a fitted effect of over 55% in size
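qHTS (up to 57 uM final) was run with 24 h compound exposure of reporter cells at 37 °C. Each well was multiplexed: SteadyGlo luminescence measured ATXN2-luciferase expression after a fluorogenic Gly-Phe-AFC viability readout (25 uM final).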
TGFb SMAD3 inh = inhibitors of TGF-b signaling. Potency, µM (highest dose often 46.1 µM), for inactives: at the highest dose activity, negative = inhibition, most hits filed as inhibitors. AID 588855. HepG2 CAGA-GFP TGF-b/SMAD3 reporter, GFP fluorescence, 18 h; TGF-beta stimulated, 500 pg/mL final. 410,000 compounds, 1.2% hits; further: on the % scale 0 is the no-effect control and ±100 the full control effect; nearly all actives have a fitted effect of over 65% in size
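HEPG2 CAGA-GFP, 1000 cells/well; 2 h settle, 37 C; cpd via pin tool; TGF-b 500 pg/mL final; 18 h, 37 C; GFP imaging ex488/em500-530; %Activity normalised to -TGF-b and +DMSO controls; CRC fit, curve class.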
HT1080NT lethal = kills 2HG-producing HT-1080-NT fibrosarcoma cells | HT-1080-NT fibrosarcoma viability, CellTiter-Glo ATP luminescence, 48 h | Potency, µM (doses to about 46.1 µM), without a hit: at the top dose activity, negative = less viability, hits mostly cytotoxic | 360,000 compounds, 1.6% hits;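 further: NT is the 2HG producing partner of a matched IDH1 knockdown line; 0% = DMSO-treated cells and -100% = media-only wells without cells; nearly all actives have a fitted effect of over 55% in size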
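Read-out is CellTiter-Glo luminescence after 10 minutes at room temperature, following 48 hours' compound treatment of HT-1080-NT cells (750 cells/well, RPMI, 5% FBS, 37 degrees C).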
ATXN viability = viability counter-screen for ATXN expression inhibitors; S2 cells (HEK-293 line with an ATXN2-luciferase reporter) viability, CellTiter-Fluor protease fluorescence, 24 h; 400,000 compounds, 0.49% hits; Potency, µM (top dose mostly 56.7 µM), most hits filed as cytotoxic; further: nearly all actives have a fitted effect of over 40% in size
HT1080 IDH1KD tx = kills HT-1080 cells with IDH1 knockdown | HT-1080 IDH1 knockdown viability, ATP luminescence, 48 h | Potency, µM (titrated, usually from 46.1 µM), for the others: at the top dose activity, negative = toxicity, most hits filed as cytotoxic | 360,000 compounds, 2% hits | AID 686971;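 further: 0% = DMSO wells and -100% = cell-free medium wells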
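Viability of IDH1-knockdown HT-1080 fibrosarcoma cells was assessed by CellTiter-Glo after 48 h at 37 °C with titrated compound; concentration-effect curves were classified by fit quality and response size.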
* = called active by the depositor; i = inactive; ? = inconclusive; . = not tested or not shown; ! = a repeat was not active; [ ] = another dose, or the depositor's remark. The call rests on the fitted dose curve; in most records, active means well fitted curve in the direction sought with a large enough effect; inconclusive means small, poorly fitted or top-dose-only effect, or another doubt; inactive means no such curve, though single readings can be large; an effect the other way counts as inactive or inconclusive. Potency means the concentration at half of the fitted maximal effect.

SMILES	HepG2 viability	ATXN2 expr inh	TGFb SMAD3 inh	HT1080NT lethal	ATXN viability	HT1080 IDH1KD tx
O=C(/C=C/c1ccccc1)NC(=S)NNC(=O)c1cnccn1	18.0%	14.1µM*	-22.3%	-26.6%	?	?
[O-][N+]1=c2ccc(Nc3ccccc3)cc2=NC12CCCCC2	-105.9%	?	6.31µM*	?	14.1µM*	16.4µM*
COc1cccc(/C=N/NC(=O)CCn2c3ccccc3c3ccccc32)c1	1.9%	-10.8%	-6.0%	-6.1%	i	-12.5%
N#CCCN(Cc1ccccc1)C(=S)NC(=O)c1ccccc1	0.3%	-14.9%	-24.8%	1.26µM*	i	1.12µM*
COc1ccccc1CNCC(O)Cn1c2ccccc2c2ccccc21 (configuration not stated)	11.2µM*	?	?	?	.	?
O=C(Cn1c(=O)n(Cc2ccco2)c(=O)c2ccc(C(=O)NC3CCCC3)cc21)Nc1ccc(F)cc1	-30.9%	9.8%	-18.1%	.	i	.
O=C(N/N=C/c1cc(Br)c(O)c(Br)c1O)c1cccnc1	0.3%	.	-5.3%	?	?	10.3µM*
O=C(c1ccc(Cl)c(Cl)c1)N1CCC(=O)N(C(COCc2cccc(Cl)c2)Cc2ccccc2)CC1 (configuration not stated)	-7.2%	?	?	?	?	?
CCCNC(=O)C1(C)CCCN(Cc2csc(-c3ccccc3)n2)C1 (configuration not stated)	-24.8%	-24.6%	-5.7%	-27.0%	i	-3.8%
COc1ccccc1C1CC(c2c(-c3ccccc3)c3cc(Cl)ccc3[nH]c2=O)=NN1S(C)(=O)=O (configuration not stated)	-20.5%	?	?	25.9µM*	?	?
CC(=O)c1ccc(Nc2nc(C(N)CCc3ccccc3)cs2)cc1 (configuration not stated)	-20.2%	?	-11.1%	20.6µM*	?	?
O=C(CCl)Nc1cccc(Oc2cnccn2)c1	-97.4%	?	15.8µM*	?	22.4µM*	?
O=C(NNC(=S)Nc1cccc(C(F)(F)F)c1)c1ccccc1Cl	-83.8%	?	14.1µM*	18.4µM*	i	?
O=c1cc(-c2ccccc2)cc(-c2ccccc2)n1O	-8.1%	14.1µM*	?	-29.3%	15.8µM*	?
CCOC(=O)Cn1c(=O)oc2cc(S(=O)(=O)N3CCN(c4ccc(F)cc4)CC3)ccc21	-20.1%	.	-2.6%	.	.	.
O=C(Nc1ccc(CN2CCOCC2)cc1)c1ccc(-c2ccc(Cl)cc2Cl)o1	-15.4%	?	?	14.6µM*	i	?
O=c1oc2ccc(Br)cc2cc1S(=O)(=O)c1ccc(F)cc1	-2.6%	?	?	?	.	14.6µM*
CCOc1ccc(Nc2c3ccccc3nc3ccccc23)cc1	-53.3%	11.2µM*	?	16.4µM*	?	11.6µM*
CCC(C(=O)Nc1cc(OC)cc(OC)c1)n1nc(-c2ccc(C)c(C)c2)ccc1=O (configuration not stated)	-44.5%	?	?	.	.	.
CCN(C(=O)c1cn(C)c(=O)c2ccccc12)c1cccc(C)c1	-24.8%	5.9%	10.0%	.	i	.
COc1ccc(-c2nc3c4ccccc4ccn3c2Cc2cccc(F)c2)cc1OC	-45.4%	10.7%	?	23.1µM*	?	?
Cc1cc(C(=O)N2CCN(c3cccc(C)c3C)CC2)c2c(C)nn(-c3ccccc3)c2n1	-8.2%	-1.6%	15.3%	.	i	.
Brc1ccc(OCc2nc(-c3ccccn3)n[nH]2)cc1	-22.8%	-10.1%	-18.8%	-27.4%	i	?
CCOC(=O)c1ccc(N2C(=O)c3n[nH]c(-c4cccs4)c3C2c2cccc(F)c2)cc1 (configuration not stated)	-95.6%	.	?	.	.	.
Cc1ccc(C(=O)NCC#N)cc1	5.6%	.	-2.9%	17.8%	i	-2.4%
SMILES	HepG2 viability	ATXN2 expr inh	TGFb SMAD3 inh	HT1080NT lethal	ATXN viability	HT1080 IDH1KD tx
Cc1c(C(=O)N/N=C/c2ccc(-c3ccccc3[N+](=O)[O-])o2)sc(N)c1C#N	-39.5%	-20.3%	5.01µM*	?	i	?
Cc1ccc(-c2ccccc2C#N)cc1	.	3.6%	.	.	i	.
CC(=O)Nc1ccc(Oc2sc(C(=O)c3ccccc3)c(N)c2C#N)cc1	-2.9%	-1.9%	10µM*	?	i	16.4µM*
COc1ccc(NC(=O)CSc2nc3c(oc4ccccc43)c(=O)n2-c2ccccc2)cc1OC	2.6%	-1.8%	-2.0%	.	17.8µM*	.
COc1ccc(C(OCC(O)CNC(C)c2ccccc2)c2ccc(OC)cc2)cc1 (configuration not stated)	-94.4%	-37.6%	?	?	i	20.6µM*
Cc1cc(C(=O)N2CCN(c3cccc(Cl)c3)CC2)c(C)o1	-23.5%	-29.8%	-6.5%	?	i	16.4µM*
CCOc1ccc(CCNC(=O)C(O)c2ccccc2)cc1 (configuration not stated)	7.4%	-0.8%	9.4%	5.7%	i	-0.2%
Cc1ccc(C(=O)Nc2ccc(CN3CCN(C)CC3)c(C(F)(F)F)c2)cc1C#Cc1cnc2cccnn12	.	19.3µM*	.	.	.	.
CCN(CC)CCNC(=O)c1ccc2c(c1)NC(=O)C(CS(=O)(=O)Cc1ccc(F)cc1Cl)N2 (configuration not stated)	-36.3%	.	-18.0%	.	.	.
COc1ccc(OCCN2CCC(C(=O)NC(c3ccc(F)cc3)c3ccc4ccccc4n3)CC2)cc1 (configuration not stated)	11.2µM*	?	20µM*	?	?	?
CC(C)(C)c1ccc(O)c(O)c1	-30.7%	39.8µM*!	-2.7%	?	70.8µM*!	?
O=C(CCCn1c(=O)c2sccc2n(Cc2ccc(F)cc2)c1=O)NCc1ccco1	2.6%	-27.3%	-25.7%	10µM*	i	?
CCOc1ccc(C(=O)N2CCC(c3nc4ccccc4o3)CC2)cc1	-18.7%	.	-0.2%	.	.	.
CCC(C)n1ncn(-c2ccc(N3CCN(c4ccc(OC[C@H]5CO[C@](Cn6cncn6)(c6ccc(Cl)cc6Cl)O5)cc4)CC3)cc2)c1=O (some centres not stated)	.	?	.	.	i	.
CCc1ccc(OCC(=O)N(Cc2ccco2)Cc2ccccc2Cl)cc1	-32.1%	.	.	.	.	.
COc1ccc(OC)c(S(=O)(=O)N2CCC(c3ccncc3)CC2)c1	-4.6%	-4.9%	-4.3%	.	i	.
